PubChem BioAssay AID1851 (National Center for Advancing Translational Sciences (NCATS), 2009)
Values joined by “and” are separate entries in the source; they are usually repeats but may differ in a detail not shown here. Identical values can stand only once. The campaign covered roughly 16,000 compounds. About 4,000 (25%) were called active. About 26% were inconclusive and are not listed. These entries were drawn from the full list. Values without a mark were called inactive. Calls come from the whole dose curve; as a rule, active = well fitted curve in the direction sought with a large enough effect; inconclusive = small, poorly fitted or top-dose-only effect, or effect the other way; inactive = no such curve, though single readings can be large or run the other way.

molecular target: Cytochrome P450 2C9 (Homo sapiens) (UniProt P11712); test: Cytochrome panel assay with activity outcomes; conditions: recombinant CYP, pro-luciferin dealkylation, luminescence, p450-cyp2c9; series mostly up to 57.1 µM; activity, negative = inhibition: at the top concentration
Sequence (P11712 whole entry, looked up): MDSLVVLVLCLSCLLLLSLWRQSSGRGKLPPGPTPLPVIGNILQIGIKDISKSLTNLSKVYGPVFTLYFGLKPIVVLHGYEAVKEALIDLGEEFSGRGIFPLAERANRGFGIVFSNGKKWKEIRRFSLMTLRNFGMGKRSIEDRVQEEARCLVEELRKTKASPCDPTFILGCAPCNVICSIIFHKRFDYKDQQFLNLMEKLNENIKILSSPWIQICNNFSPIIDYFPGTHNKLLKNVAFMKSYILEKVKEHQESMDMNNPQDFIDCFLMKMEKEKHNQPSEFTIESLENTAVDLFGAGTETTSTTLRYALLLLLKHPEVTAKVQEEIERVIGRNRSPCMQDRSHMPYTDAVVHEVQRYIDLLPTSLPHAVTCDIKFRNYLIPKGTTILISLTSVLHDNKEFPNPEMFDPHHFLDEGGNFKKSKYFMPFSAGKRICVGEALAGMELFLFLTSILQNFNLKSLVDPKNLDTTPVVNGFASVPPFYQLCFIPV
% is set by controls: 0 for no effect and ±100 for the full control effect.

Compound | activity, negative = inhibition | AC50
COc1ccc(/C=C/C(=O)c2ccoc2)cc1 | – | 28.2 µM (active)
COc1cccc(/C=N/n2nnc3c(cnn3-c3ccccc3)c2=O)c1 | 1.29% | –
O=C(c1cc(-c2cccs2)on1)N1CCN(c2ccc(F)cc2)CC1 | – | 1.58 µM (active)
CCOC(=O)C(C(=O)NCc1ccc(C)cc1)c1ncc(C(F)(F)F)cc1Cl (centres undefined) | 10.8% | –
CC1(C)[C@@H]2CC[C@]1(C)[C@@H](OC(=O)CSC#N)C2 | -16.1% [at 11.4 µM] | –
CN1CCC(N(C)C(=O)CCc2nc3ccccc3c(=O)[nH]2)CC1 | – | inactive
Cc1ccccc1CNc1ncnc2c1ncn2[C@@H]1O[C@@H](CO)[C@H](O)[C@@H]1O | 5.73% | –
O=C(O)COc1ccc(OCCNC[C@@H](O)COc2ccccc2)cc1 | – | inactive
CN(C)/C(CN1CCOCC1)=C1\N=C(c2ccccc2)OC1=O | – | 17.8 µM (active)
CCOC(=O)N1CCN(C(=O)c2ccc3c(=O)n(-c4ccc(OC)cc4)c(=S)[nH]c3c2)CC1 | -21.8% | –
CN1CC[C@@]2(CCCN(C(=O)c3cccc(F)c3)C2)C1 | 4.92% | –
Cc1ccc(-n2ncc(N(C)C)c(Cl)c2=O)cc1 | -24.9% | –
Cn1c(=O)c2[nH]c(CCC(=O)O)nc2n(C)c1=O | 24.4% [at 11.4 µM] | –
O=C(O)CC/C=C\CC[C@H]1[C@@H](N2CCCCC2)[C@@H](O)C[C@@H]1OCc1ccc(-c2ccccc2)cc1 | 11.9% | –
COc1ccc(-c2nc3cnc(Nc4cccc(OC)c4)nc3n(CCC#N)c2=O)cc1 | 4.66% | –
O=C1CCCN1c1ccc(S(=O)(=O)Oc2cccc(Cl)c2)cc1[N+](=O)[O-] | – | 11.2 µM (active)
CCOc1ccc(-n2c(=O)[nH]cc(C(=O)N3CCCc4ccccc43)c2=O)cc1 | – | 12.6 µM (active)
CCCC[C@@H]1C[C@H]1C(NC(=O)c1ccco1)c1ccc(Cl)cc1 (some centres undefined) | – | 3.98 µM (active)
C/C(CC(=O)Nc1cc(C)ccn1)=N\NC(=O)COc1cccc(C)c1 | -22% | –
O=c1c(-c2ccc(F)cc2)nc2cnc(N3CCOCC3)nc2n1C1CC1 | 10.8% | –
O=c1c(-c2cc(F)cc(F)c2)nc2cnc(N3CCOCC3)nc2n1C1CC1 | 9.41% | –
COc1ccc(C2/C(=C(/O)c3ccc4c(c3)CC(C)O4)C(=O)C(=O)N2CCN2CCOCC2)cc1 (centres undefined) | -36.8% | –
Cc1ccc(S(=O)(=O)N[C@H]2COC(=O)[C@H](C)COC(=O)[C@H](C)NC(=O)C/C=C\[C@H]2C)cc1 | 2.34% [at 11.4 µM] | –
CC(C)CC1CC(=O)OC1(C)C(=O)CSc1nc2ccccc2s1 (centres undefined) | – | 28.2 µM (active)
CC(C)NC[C@@H](O)COc1cccc2ccccc12 | – | inactive

Compound | activity, negative = inhibition | AC50
C=CC[C@@H]1C=C[C@H](O/N=C2\c3cc(OC)ccc3O[C@H](c3cccc(OC)c3)[C@H]2O)[C@H](CO)O1 | – | 0.398 µM (active)
CN1CCN(c2ncc3nc(-c4ccc(Cl)cc4)c(=O)n(C4CC4)c3n2)CC1 | 1.45% | –
CSc1nc(Oc2ccc(=O)[nH]n2)nc(N(C)C)n1 | 5.69% | –
COc1cccc(Nc2nc(-c3ccc(O)cc3)cs2)c1 | – | 3.98 µM (active)
COc1ccc(O[C@H]2C=C[C@@H](c3ccccc3)O[C@H]2CO/N=C2/c3cc(OC)ccc3O[C@@H](c3cccc(OC)c3)[C@H]2O)cc1 | – | 3.16 µM (active)
N#Cc1c(NC(=O)CCN2C(=O)c3ccccc3C2=O)oc(-c2ccccc2)c1-c1ccccc1 | – | 0.398 µM (active)
CN(C)CCC=C1c2ccccc2CCc2ccccc21 | -10.9% | –
COCCn1c(=O)c(-c2ccc(F)c(F)c2)nc2cncnc21 | -22.3% | –
COc1cc(CNCc2cccs2)ccc1OCC(=O)NC(C)(C)C | -12.4% | –
Cc1cccc(CN2CCN(CC(=O)O)C2=O)c1 | -24.3% | –
COC(=O)C(NC(=O)c1ccccc1)=C1C=C(C)OC(C)=C1 | -8.95% | –
Cc1ccc(S(=O)(=O)N2CCCC(C(=O)NCCCN3CCCCC3C)C2)cc1 (centres undefined) | -9.5% | –
CC(C)CN1CC2(CCN(C(=O)c3cccc(F)c3)CC2)C1 | 14.7% | –
c1ccc2cc(NCNc3ccc4ccccc4c3)ccc2c1 | – | 3.98 µM (active)
CN1CC(c2ccccc2)C2(COc3ccccc3C2=O)C12C(=O)Nc1ccccc12 (centres undefined) | – | 3.98 µM (active)
COc1ccccc1NC(=O)N1CCCC1C(=O)NCc1ccc2c(c1)OCO2 (centres undefined) | -21.5% | –
c1cc(CNCCN2CCNCC2)ccn1 | -4.43% [at 11.4 µM] | –
CC(=O)c1cnc2c(C(=O)O)cnn2c1C | 2.38% | –
CNC(=S)Nc1ccc(Nc2ccccc2)cc1 | – | 39.8 µM (active)
O=c1c(-c2ccccc2)nc2cnc(N3CCOCC3)nc2n1C1CC1 | – | 10 µM (active)
Cc1ccc(CS(=O)(=O)CCC(=O)NCCCN2CCCC2=O)cc1 | -8.86% | –
NC(N)=N/N=C(\c1ccc(Cl)cc1)C1CC1 | -1.67% [at 11.4 µM] | –
CCCNC(=O)N1N=C(c2ccc(N)cc2)c2cc3c(cc2[C@H]1C)OCO3 | -17% | –
CCOC(=O)N1CCC(NC(=O)CCC(=O)N2CC(C)Oc3ccc(C)cc32)CC1 (centres undefined) | -19.7% | –
COc1cc(Br)c(C(C)NC(=O)c2cccc(Br)c2)cc1OC (centres undefined) | – | 2.82 µM (active)

Compound | activity, negative = inhibition | AC50
CN(C)CCSCCO | 13.5% [at 11.4 µM] | –
CCC(Sc1nc(=O)cc(N)n1CCc1ccccc1)C(=O)Nc1ccccc1C#N (centres undefined) | – | 2.51 µM (active)
CCOC(=O)c1cnc(-c2ccccc2)nc1Oc1ccc(Cl)cc1 | – | inactive
NC(N)=NC(N)=Nc1ccc(S(=O)(=O)O)cc1 | 21.1% [at 11.4 µM] | –
N#Cc1c(-c2cccs2)nc(SCC(=O)c2cccs2)[nH]c1=O | – | 0.708 µM (active)
O=C1OC2CC3CC1CC(O)(C3)C2 (centres undefined) | -15.4% | –
O=C(COc1ccc(/C=N/NC(=O)c2ccccc2)cc1)Nc1ccc([N+](=O)[O-])cc1 | -5.73% | –
COCCn1c(=O)c(-c2cccs2)nc2cnc(Oc3ccccc3)nc21 | – | 3.98 µM (active)
c1ccc2c(c1)oc1c(NCCCn3ccnc3)ncnc12 | – | 0.447 µM (active)
CCCN1C(=O)/C(=C/c2ccc(C)s2)SC1=Nc1ccc(OC)cc1 | – | 7.94 µM (active)
Cc1c(NC(=O)Cn2ccc([N+](=O)[O-])n2)c(=O)n(-c2ccccc2)n1C | -3.82% | –
COc1ncc2ncc(=O)n(C)c2n1 | 14.6% | –
COc1ccc(-c2cc(C(F)(F)F)nc(N3CCCCC3)n2)cc1OC | – | 10 µM (active)
CC(SCc1cn2cc(Cl)ccc2n1)C(=O)O (centres undefined) | -37.7% | –
CC(=O)N1CCC2(CCCN(c3cccc(-c4ccccc4)c3)C2)CC1 | – | 12.6 µM (active)
Cc1ccc(S(=O)(=O)NCc2cccc([N+](=O)[O-])c2)cc1 | 24.1% [at 11.4 µM] | –
C[C@@H](C[C@H](N)C(=O)O)C(=O)O | 0.375% [at 11.4 µM] | –
Cc1cccn2c(/C=N/OCc3cccc(F)c3)c(-c3ccc(Cl)cc3)nc12 | – | 6.31 µM (active)
Cc1ccc(Cl)c(Nc2ccccc2C(=O)O)c1Cl | – | 7.94 µM (active) and 1.26 µM (active)
CCOc1ccc(CC(=O)Nc2sc(Cc3ccccc3)c(C)c2C(N)=O)cc1OCC | -18.4% | –
Cc1cc(=O)[nH]c2c1c(C)nn2C1CCOC(C)(C)C1 (centres undefined) | 26.1% | –
CC1(C)CC(=O)C2=C(C1)Oc1nc3ccccc3cc1C2C(C#N)C#N (centres undefined) | – | 3.55 µM (active)
COc1ccc(-c2nc3cnc(N4CCNCC4)nc3n(C)c2=O)cc1 | -21.4% | –
Cc1ccccc1Oc1ncnc2sccc12 | 8.31% | –
CCOC(=O)N/N=C1/C[C@@H](O)[C@@H](O)[C@@H]2[C@@H]3C(=O)N(C(C)(C)C)C(=O)[C@H]3CC[C@@H]12 | 6.14% [at 11.4 µM] | –

Compound | activity, negative = inhibition | AC50
Cc1c(C(=O)NCCC2=CCCCC2)cccc1[N+](=O)[O-] | – | inactive
O=C(Nc1ccc(S(=O)(=O)N2CCCCC2)cc1)c1ccc(CN2CCc3ccccc3C2)cc1 | – | 3.16 µM (active)
CCOC(=O)c1sc(NC(C)=O)nc1-c1ccccc1 | – | 31.6 µM (active)
O=C(Nc1ccc(Cl)cc1)OCCn1nnnc1C(c1ccccc1Cl)N1CCOCC1 (centres undefined) | – | 4.47 µM (active)
COc1cc(OC)c(OC)cc1C=NCC1(c2ccccc2)CCCC1 | 32.7% | –
COc1cc(OC)c2cc(-c3ccncc3)cnc2c1 | -9.27% | –
CS(=O)(=O)Nc1cccc(-c2ccc3ncnc(NC4CC4)c3c2)c1 | -17.7% [at 2.29 µM] | –
CCCS(=O)(=O)N1CCN(CC2CC=CCC2)CC1 (centres undefined) | -43.6% | –
CN1CCc2[nH]nc(-c3n[nH]c4c3CN(C)CC4)c2C1 | 3.89% [at 11.4 µM] | –
O=C(CN1CCN(Cc2ccccc2)CC1)N1CCCc2c1c(=O)oc1ccc(O)cc21 | – | 20 µM (active)
Cc1sc2ccccc2[n+]1CCC(=O)O | 9.02% [at 11.4 µM] | –
Cc1c(OC(=O)c2ccc([N+](=O)[O-])cc2)c2c(c[n+]1C)COC(C)(C)OC2 | -21.7% | –
CCc1cc(C(c2ccccc2OC)N2CCOCC2)c(NC(=O)c2ccccc2)s1 (centres undefined) | – | 1.58 µM (active)
COc1ccc(-n2c(=O)c(-c3ccc(Cl)cc3)nc3cnc(N4CCNCC4)nc32)cc1 | -3.8% | –
CN(C)C(=O)c1ccc(-c2cncnc2N2CCNCC2)cc1 | 7.11% [at 2.29 µM] | –
C=C[C@@]1(C)CC(=O)[C@@]2(O)[C@@]3(C)[C@@H](O)CCC(C)(C)[C@@H]3[C@H](O)[C@H](OC(C)=O)[C@@]2(C)O1 | 1.57% | –
COc1ccc(O)c(/C=N/NC(=O)c2ccc(OCc3cccc(Br)c3)cc2)c1 | -22.4% | –
CCC(=O)NC(=S)Nc1ccc(NC(=O)COc2ccc(Cl)cc2Cl)cc1 | -19% | –
CC(=O)Nc1ccc2c(c1)C(=Nc1ccc(C(=O)O)cc1)c1ccccc1-2 | 16.5% [at 11.4 µM] | –
O=C(Cn1cnc2ccccc21)NC(c1ccccc1)c1ccccc1 | – | 15.8 µM (active)
N[C@@H](Cc1[nH]nc2ccccc12)C(=O)O | 7.77% [at 11.4 µM] | –
Cc1ccc(SCCCn2cnc3ccccc3c2=O)cc1 | – | 12.6 µM (active)
COc1cccc(-c2cncnc2NCCN2CCOCC2)c1 | 1.81% [at 2.29 µM] | –
CSc1nc(N)c2ncn([C@@H]3O[C@@H](COP(=O)(O)OP(=O)(O)O)[C@@H](O)[C@H]3O)c2n1 | 8.4% | –
